Where “and” joins values, the source holds several entries; their conditions need not be identical. Identical values can stand only once. About 1,500 (2.5%) of roughly 59,000 compounds were called active. Not shown: some 10% with an inconclusive outcome. Calls follow the shape of the dose curve; as a rule, active = well fitted inhibition curve with a large enough effect; inconclusive = small, poorly fitted or top-dose-only effect; inactive = flat fitted curve, though single readings scatter. Shown is part of a subset that was picked to be rich in actives. Where a structure was tested more than once in an assay, its records may differ in their call.
target: N-terminal Xaa-Pro-Lys N-methyltransferase 1 (Homo sapiens) (UniProt Q9BV86); assay: Primary qHTS for Inhibitors of N-terminal methyltransferase 1 (NTMT1): MTaseGlo Assay; conditions: NTMT1 MTase-Glo SAH luminescence, purified enzyme; series mostly up to 114 µM; activity change, negative = inhibition: at the top concentration; also: nearly all actives have a fitted effect of over 65% in size;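 as to activity change, negative = inhibition: plate controls were DMSO vehicle for no effect and no enzyme for full effect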
Sequence (Q9BV86 whole entry, looked up): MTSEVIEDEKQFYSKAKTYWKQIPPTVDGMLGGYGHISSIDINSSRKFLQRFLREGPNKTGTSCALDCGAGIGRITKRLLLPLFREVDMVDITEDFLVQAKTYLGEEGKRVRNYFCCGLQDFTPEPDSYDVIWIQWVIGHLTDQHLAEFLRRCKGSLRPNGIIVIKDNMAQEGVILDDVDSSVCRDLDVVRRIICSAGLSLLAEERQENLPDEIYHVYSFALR
Text: Assay Submitter (PI): Rong Huang Ph.D.
Purdue University, West Lafayette, IN 47907
The N-terminal methytransferase 1 is the first methyltransferase that methylates protein alpha-N-amines and plays an important role in regulating cell mitosis, chromatin interactions and DNA repair. It is observed to be over-expressed in various cancer patient tissues like malignant melanoma and colorectal cancer tissues. Knockdown of NTMT1 in cancer cells causes cell mitotic defects and enhances sensitivity to DNA damaging chemotherapeutics. […] These critical cellular processes in which NTMT1 is implicated, coupled with emerging links to cellular dysfunction, strengthen the inference that NTMT1 is a compelling novel anticancer target. Progress have been made in understanding the molecular properties of NTMT1 and the biological consequences of protein alpha-N-terminal methylation, but there are no specific small molecule probes available for NTMT1 to fully characterize its MTase activity. To address this unmet need, a panel of assay is created and established to enable quantitative high-throughput screening (qHTS) for novel, potent, and selective small molecule NTMT1 inhibitors. Two orthogonal qHTS that use different reagents (ThioGlo vs. MTaseGlo) are developed for primary robotic screening against the NCATS chemical library of more than 400,000 small molecules. Identified inhibitors are reacquired, validated, and further characterized.
MTaseGlo Assay is a luminescence screen that measure the activity of methyltransferases based on the reaction product S-adenosyl homocysteine (SAH). The substrate SAM is converted to SAH upon enzyme activation. MTase-Glo reagent and detection solution convert SAH to ATP and measure the light from the luciferase reaction.
Materials: NTMT1 enzyme, substrate SPKRIA, control peptide RCC1-6 is provided by the Huang laboratory.
SEQUENCE No. (e.g., 1, 2, 3, etc.); […] (e.g., Cells, Incubation, Reagent, etc.); VALUE; DESCRIPTION
1; Enzyme; 3 uL; Dispense enzyme mixture (final concentrations of 125 nM NTMT1 and 100 uM SAM) into Greiner 1536-well white / solid bottom assay plate (Greiner Bio One, Monroe, NC).
2; Compounds; 23 nL; Compounds and controls were transferred via a Kalypsys Pin Tool (Wako USA) equipped with a 1536-slotted pin array (Wako Automation, Richmond, VA)
3; Incubation; 15 min; Incubate at room temperature
4; Substrate; 1 uL; Dispense 1 uL of substrate at final concentration of 1 uM. Buffer solution was dispensed in control wells. The assay plate was covered with metal lids.
5; Incubation; 30 min; Incubate at room temperature, protected from lights.
6; Reagent; 1 uL; Dispensed 5x MTase-Glo detection reagent (R) into the assay plate. The plate was covered with metal lids.
7; Incubation; 30 min; Incubate the assay plates at room temperature in the dark to allow for SAH to be converted to ADP.
8; Reagent; 5 uL; Dispense 5 uL of 1x MTase-Glo Detection Solution (R) to allow for ADP to be converted to ATP which was then detected with a luciferase reaction.
9; Centrifuge; 15 sec; Centrifuge the assay plate for 15 seconds at 1000 RPM.
10; Incubation; 30 min; Assay plates were incubation at room temperature in the dark.
11; Detection; Luminescence; Plates were read on ViewLux detector (PerkinElmer). Data were normalized to no-enzyme (0% activity) and no-inhibitor (DMSO; 100%) controls, and the resulting percent inhibition data were fitted to a 4-parameter Hill equation using GraphPad Prism.
Potency is read from the fitted curve at half-maximal effect.

| SMILES | activity change, negative = inhibition | Potency |
| --- | --- | --- |
| O=C(Nc1ncc(Cc2ccc(C(F)(F)F)cc2)s1)c1ccc(-c2ccc([N+](=O)[O-])cc2)o1 | 18.1% (inactive) | – |
| O=C(CSc1ncc(CO)n1Cc1ccc(Cl)cc1)NCc1ccc(F)cc1 | -15.8% (inactive) | – |
| COc1ccc(C2Nc3ccccc3C(=O)N2Cc2cccs2)cc1COc1c(C)cccc1C (configuration not stated) | 9.71% (inactive) | – |
| O=C(CNC(=O)c1ccccc1)OC(C(=O)Nc1cc([N+](=O)[O-])ccc1F)c1ccccc1 (configuration not stated) | 9.09% (inactive) | – |
| O=C(C[C@H]1CC[C@@H](C(=O)Nc2ccc(S(=O)(=O)Nc3nccs3)cc2)C1)c1ccccc1 | -12.4% (inactive) | – |
| CCOc1ccc(NC(=O)c2c(NC(=O)Cc3ccccc3)sc3c2CCCCC3)cc1 | – | 44.7 µM (active) |
| NC(=O)c1cnc2[nH]ccc2c1NC1C2CC3C[C@H]1CC(O)(C3)C2 (some centres not stated) | -9.6% (inactive) | – |
| COc1cc(Nc2ncc(F)c(Nc3ccc4c(n3)NC(=O)C(C)(C)O4)n2)cc(OC)c1OC | – | inactive and 1.52 µM (active) |
| CC(C)c1ccc(C2CC(=O)N3CN(C4CCCCC4)CSC3=C2C#N)cc1 (configuration not stated) | – | 11.2 µM (active) |
| Cc1cc2c(s1)c1cnn(Cc3cc(F)c(Cl)cc3Cl)c(=O)c1n2C | 3.59% [at 57.5 µM] (inactive) | – |
| COc1ccc(C2Nc3ccccc3C(=O)N2Cc2ccc(Cl)cc2)cc1COc1ccc(NC(C)=O)cc1 (configuration not stated) | 32.5% (inactive) | – |
| Cc1cc(-c2nnc3n2CCCCC3)c(C)n1-c1cccc(Cl)c1 | -10.6% (inactive) | – |
| Oc1ccc(/C=C/c2c(F)cccc2F)c2cccnc12 | 8.34% [at 57.5 µM] (inactive) | – |
| CC(C)c1ccc2c(c1)c(SC(C)(C)C)c(CC(C)(C)C(=O)O)n2Cc1ccc(Cl)cc1 | – | inactive and 79.4 µM (active) |
| Cc1cn(CCN2CCN(c3ccccc3-c3cc(C#N)cc(C(=O)NCCCN4CCCC4)c3)CC2)c2ccccc12 | – | 50.1 µM (active) |
| CCc1ccc(-c2nn3c(C)nnc3s2)cc1NC(=O)c1ccc(-c2cccc(Cl)c2)o1 | -1.59% [at 57.5 µM] (inactive) | – |
| O=C(Cc1ccccc1)Nc1sc2c(c1C(=O)Nc1ccc(Br)cc1)CCC2 | 12.1% (inactive) | – |
| O=C(OC/C=C/CSc1nnc(-c2cccc3ccccc23)o1)c1ccc(F)cc1 | 10.4% (inactive) | – |
| CCCN1CCN(CCCNC(=O)c2ccc3nc(Cc4ccccc4)oc3c2)CC1 | 1.05% (inactive) | – |
| CC(C)(c1ccc(OCC(O)CO)cc1)c1ccc(OCC(O)CCl)cc1 (configuration not stated) | 4.02% (inactive) | – |
| N#Cc1ccc(N[S+](=O)([O-])c2ccc(Nc3nc(-c4ccccc4)cs3)cc2)cc1 | -3.5% (inactive) | – |
| O=C1NS(=O)(=O)c2cc(Cl)ccc21 | 9.66% (inactive) | – |
| C=CCNc1oc(-c2cccnc2)nc1C#N | 19.4% (inactive) | – |
| CC(C)(C)OC(=O)N1CCN(c2ccc(NCc3ccc4c(-c5ccc(F)cc5)cc(=O)oc4c3)cc2)CC1 | -18.2% (inactive) | – |

| SMILES | activity change, negative = inhibition | Potency |
| --- | --- | --- |
| CCOc1cc(CCNC(=O)c2cc3sccc3n2Cc2ccccc2)cc(F)c1OCC | 13.1% (inactive) | – |
| CCOc1ccc(NC(=O)c2c(NCc3cccc(OC)c3OC)sc3c2CCC3)cc1 | -2% (inactive) | – |
| COc1ccc(C[C@H](C(=O)O)N2C(=O)c3ccc(C(=O)O)cc3C2=O)cc1 | 0.148% [at 57.5 µM] (inactive) | – |
| COc1cccc(C(=O)Nc2ccc3oc(-c4ccc5ccccc5c4)nc3c2)c1 | 9.92% (inactive) | – |
| Cc1cccc(C2N=C(Nc3nc4ccccc4o3)NC3=C2C(=O)CCC3)c1 (configuration not stated) | 15.6% (inactive) | – |
| Nc1ccc(C(=O)Nc2ccccc2N)cc1 | -9.88% [at 57.5 µM] (inactive) | – |
| CN1CCOc2cc(S(=O)(=O)N3CCN(S(=O)(=O)c4c(F)cccc4F)CC3)cnc21 | 15.4% (inactive) | – |
| CC(C)(C)NS(=O)(=O)c1cccc(Nc2nn3c(=O)c4ccccc4nc3s2)c1 | -9.01% [at 57.5 µM] (inactive) | – |
| CC(Cc1cnccn1)Nc1cnc2c(O)ccc(C(=O)O)c2c1 (configuration not stated) | 28.5% (inactive) | – |
| NS(=O)(=O)c1ccc(NC(=O)C(=O)Nc2ccc3nc4n(c(=O)c3c2)CCCCC4)cc1 | -7.26% (inactive) | – |
| C=Cc1c(C)c2cc3nc(cc4[nH]c(cc5nc(cc1[nH]2)C(C)=C5CCC(=O)O)c(CCC(=O)OC)c4C)[C@@]1(C)C3=CC=C(C(=O)OC)[C@H]1C(=O)OC | – | 50.1 µM (active) |
| Cc1ccc(C)c(NC(=O)Cn2ccn(-c3ccc(F)cc3)c(=O)c2=O)c1 | -3.87% (inactive) | – |
| Nc1ccccc1N | – | 22.4 µM (active) |
| O=C(NCc1nnc(C(=O)Nc2ccc(C(F)(F)F)cc2Cl)o1)c1ccccc1 | 2.02% (inactive) | – |
| Cc1cc(C)n2ncc(C(=O)Nc3ccc4c(c3)OCCO4)c2n1 | -7.68% (inactive) | – |
| N#CSc1cc(SC#N)c(N)nc1N | – | 7.8 µM (active) |
| Cn1cnc(CN=C2NC3=C(C(=O)CCC3)C(c3[nH]ncc3Cl)N2)c1 (configuration not stated) | 7.29% (inactive) | – |
| c1nc(N2CCOCC2)c2cc(-c3ccc4c(c3)OCO4)ccc2n1 | – | 12.6 µM (active) |
| N#Cc1c(N)nc(N)nc1N[C@H](c1nc2c(F)ccc(Cl)c2c(=O)n1-c1cccnc1)C1CC1 | 6.73% (inactive) | – |
| Cc1cc(Nc2cc(CN3CCOCC3)c3nc(C)c(Cc4ccc(Cl)cc4F)n3n2)n[nH]1 | – | 30.4 µM (active) and 7.08 µM (active) and 11.2 µM (active) |
| Nc1ccc2c(=O)n3nc(Nc4ccc5c(c4)CCC5)sc3nc2c1 | – | inactive |
| CC[C@H](Nc1ncnc2nc[nH]c12)c1oc2ccccc2c(=O)c1-c1cccc(F)c1 | 9.83% (inactive) | – |
| O=S(=O)(Nc1cccc2ccccc12)c1ccc(NCc2ccc(Br)cc2O)cc1 | -10.4% (inactive) | – |

Source: PubChem BioAssay AID1645870 (National Center for Advancing Translational Sciences (NCATS), 2021)
